Results with a measured potency or affinity are listed apart.

The nature of this assay: restoration of touch response, mutant HTT neurons – whole organism, C. elegans mechanosensory neurons, N-terminal huntingtin (AID 1599). The conditions noted are these: C. elegans polyQ-huntingtin mechanosensory neurons, stronger effect = higher value.
`CN1CCN(CCCN2c3ccccc3Sc3ccc(Cl)cc32)CC1` displayed a rescue above control of 0. Under `CC(C(=O)O)c1ccc(C(=O)c2cccs2)cc1` (stereo unspecified) stands -0.97; under `Nc1c(Br)cc(Br)cc1CNC1CCC(O)CC1` (stereo unspecified), -1.56; under `COc1cnc(NS(=O)(=O)c2ccc(N)cc2)nc1`, -2.23.

`CC(C)(Oc1ccc(CCNC(=O)c2ccc(Cl)cc2)cc1)C(=O)O` returned a rescue above control of -10.8. The value for `CO[C@]12C[C@@H](COC(=O)c3cncc(Br)c3)CN(C)[C@@H]1Cc1cn(C)c3cccc2c13` was 12.5; that for `CN1Cc2c(N)cccc2C(c2ccccc2)C1` (stereo unspecified) was -9.83. `CC(Cc1cccc(C(F)(F)F)c1)NCCOC(=O)c1ccccc1` (stereo unspecified) registered a rescue above control of 0.

Turning to `CCN(CC)CCNC(=O)c1cc(Br)c(N)cc1OC`, the rescue above control was 5.76.

`COc1ccc(CN(CCN(C)C)c2ccccn2)cc1` showed a rescue above control of 23.5.

`CCN(CC)C(=O)N1CCN(C)CC1` yielded a rescue above control of -3.55.

Compound `Cc1ncc([N+](=O)[O-])n1CCO` yielded a rescue above control of 22.1. Under `CCCCOc1ccc(OCCCN2CCOCC2)cc1` stands 8.67; under `O=C(O)CCC(=O)Nc1ccc(S(=O)(=O)Nc2nccs2)cc1`, -4.64; under `Cc1ccccc1N1C(=O)c2cc(S(N)(=O)=O)c(Cl)cc2NC1C` (stereo unspecified), 6.73.

On to `Cc1ccc(C(=O)c2ccc(CC(=O)O)n2C)cc1`, for which the rescue above control was -3.75. The value for `Cc1ccccc1OCC(O)CO` (stereo unspecified) was -6.62; that for `O=C(Cn1ccnc1[N+](=O)[O-])NCCO` was -3.38; that for `CC1(C)OC(=O)NC1=O` was 14.1.

In turn, `COc1ccc(NS(=O)(=O)c2ccc(N)cc2)nn1` yielded a rescue above control of 12.3. Under `C=CCc1ccccc1OCC(O)CNC(C)C` (stereo unspecified) stands 6.88. On to `Cc1cc(C(C)(C)C)c(O)c(C)c1CC1=NCCN1`, for which the rescue above control came to 2.64. Under `CCn1cc(C(=O)O)c(=O)c2cnc(N3CCCC3)nc21` stands 7.28; under `CCOC(=O)[C@H](CCc1ccccc1)N[C@@H](C)C(=O)N1CCC[C@H]1C(=O)O`, 6.04; under `Cc1c(NC(=O)c2cccnc2)c(=O)n(-c2ccccc2)n1C`, -0.65.

With `NS(=O)(=O)c1cc(C(=O)O)c(NCc2ccco2)cc1Cl`, the rescue above control was -8.35. Under `CCCC(C(=O)OCCN(CC)CC)(c1ccccc1)c1ccccc1` stands -2.09; under `O=C(O)c1ccccc1Nc1cccc(C(F)(F)F)c1`, 3.52; under `C[C@](N)(Cc1ccc(O)c(O)c1)C(=O)O`, 10.7. Under `Cc1cc(N)c2ccccc2[n+]1CCCCCCCCCC[n+]1c(C)cc(N)c2ccccc21` stands -0.23; under `NS(=O)(=O)c1cc2c(cc1Cl)NC(C(Cl)Cl)NS2(=O)=O` (stereo unspecified), 12.5; under `Cc1ccnc(NS(=O)(=O)c2ccc(N)cc2)n1`, 11.1. For `Nc1ccc(S(=O)(=O)NC(=O)c2ccccc2)cc1`, the rescue above control is -4.53. The value for `Cc1c(N(C)CS(=O)(=O)O)c(=O)n(-c2ccccc2)n1C` was 6.62; that for `CCCOc1ccccc1-c1nc2n[nH]nc2c(=O)[nH]1` was 1.11. The value for `CC(=O)NO` was -5.59.
